Source: PubChem BioAssay AID1159580 (chemical genetic matrix, 2015)
Values joined by “and” are separate entries in the source; they are usually repeats but may differ in a detail not shown here. Equal entries are not always repeated. Screen size: about 5,500 compounds; about 2,000 (36%) were called active. Another 18% or so got no clear call; they are omitted. Rule as the data show it: active = normalized growth mostly below about 0.91 (no sharp cut-off); inconclusive = no clear call, values can overlap the other calls; inactive = mostly above about 0.92. The list shows a part of the results.

Assay: chemical genetic growth profiling, strain panel (AID 1159580);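 also: tested at 20 µM; growth read once vehicle control cultures reached saturation at 30 °C; 1 = growth at the plate median or of vehicle wells; lower values mean less growth of the strain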
Details: S. cerevisiae deletion strains, growth OD

Measured: normalized growth

COC(C)(C)CCC[C@H](C)C/C=C/C(C)=C/C(=O)OC(C)C
inactive: locus YAL013W, strain DEP1, active compounds read low 0.998 | locus YAL021C, strain ccr4, active compounds read low 1.03 | locus YAL026C, strain drs2, active compounds read low 1.01 | locus YAL030W, strain snc1, active compounds read low 1.03 | locus YBL061C, strain skt5, active compounds read low 1.02 | locus YBR009C, strain hhf1, active compounds read low 1.01 | locus YBR021W, strain FUR4, active compounds read low 0.985 | locus YBR023C, strain chs3, active compounds read low 1.02 | locus YBR171W, strain sec66, active compounds read low 1.02 | locus YBR229C, strain ROT2, active compounds read low 1 | locus YBR231C, strain swc5, active compounds read low 1 | locus YBR279W, strain paf1, active compounds read low 1 | locus YCL011C, strain gbp2, active compounds read low 1.02 | locus YCL016C, strain dcc1, active compounds read low 1.01 | locus YCL029C, strain bik1, active compounds read low 1.05 | locus YCL061C, strain MRC1, active compounds read low 1.02 | locus YCL069W, strain vba3, active compounds read low 1.03 | locus YCR088W, strain abp1, active compounds read low 1.02 | locus YDL005C, strain med2, active compounds read low 1 | locus YDL035C, strain GPR1, active compounds read low 1 | locus YDL040C, strain nat1, active compounds read low 1 | locus YDL074C, strain BRE1, active compounds read low 0.998 | locus YDL101C, strain DUN1, active compounds read low 1.01 | locus YDL134C, strain PPH21, active compounds read low 1.01 | locus YDL185W, strain tfp1, active compounds read low 1.01 | locus YDL192W, strain arf1, active compounds read low 1.03 | locus YDR001C, strain nth1, active compounds read low 1.02 | locus YDR069C, strain doa4, active compounds read low 1.01 | locus YDR101C, strain arx1, active compounds read low 1.02 | locus YDR137W, strain rgp1, active compounds read low 1.09 | locus YDR150W, strain NUM1, active compounds read low 0.994 | locus YDR159W, strain sac3, active compounds read low 1.03 | locus YDR162C, strain NBP2, active compounds read low 1 | locus YDR195W, strain ref2 0.99 | locus YDR297W, strain sur2, active compounds read low 1.02 | locus YDR318W, strain mcm21, active compounds read low 1.03 | locus YDR334W, strain swr1, active compounds read low 1.02 | locus YDR335W, strain msn5, active compounds read low 1.03 | locus YDR388W, active compounds read low 1.02 | locus YDR392W, strain spt3, active compounds read low 1.05 | locus YDR502C, strain sam2, active compounds read low 1.03 | locus YEL003W, strain gim4, active compounds read low 1.01 | locus YEL037C, strain rad23, active compounds read low 1.01 | locus YEL061C, strain CIN8 (second series), active compounds read low 1.02 | locus YEL061C, strain CIN8, active compounds read low 0.999 | locus YER015W, strain faa2, active compounds read low 1.01 | locus YER016W, strain bim1, active compounds read low 1.02 | locus YER110C, active compounds read low 1.03 | locus YER111C, strain swi4, active compounds read low 1.01 | locus YER155C, strain BEM2 (second series), active compounds read low 1.01 | locus YER155C, strain BEM2, active compounds read low 0.99 | locus YER167W, strain BCK2, active compounds read low 1.01 | locus YFR010W, strain ubp6, active compounds read low 1 | locus YGL078C, strain dbp3, active compounds read low 1.02 | locus YGL086W, strain mad1, active compounds read low 1 | locus YGL167C, strain pmr1, active compounds read low 1.02 | locus YGL173C, strain kem1, active compounds read low 1.02 | locus YGL227W, strain vid30, active compounds read low 1.05 | locus YGL240W, strain doc1, active compounds read low 1.03 | locus YGL248W, strain PDE1, active compounds read low 1.01 | locus YGL253W, strain hxk2, active compounds read low 1 | locus YGR078C, strain PAC10, active compounds read low 1.01 | locus YGR135W, strain pre9, active compounds read low 1.04 | locus YGR229C, strain SMI1, active compounds read low 1.03 | locus YGR252W, strain gcn5, active compounds read low 1.06 | locus YHR013C, strain ard1, active compounds read low 1.03 | locus YHR027C, strain rpn1, active compounds read low 1 | locus YHR030C, strain SLT2, active compounds read low 1 and 0.961 | locus YHR079C, strain IRE1 (second series), active compounds read low 1.01 | locus YHR079C, strain IRE1, active compounds read low 0.942 | locus YHR094C, strain hxt1, active compounds read low 1.01 | locus YHR129C, strain ARP1, active compounds read low 0.998 | locus YHR142W, strain chs7, active compounds read low 0.979 | locus YHR200W, strain rpn10, active compounds read low 1.02 | locus YIL066C, strain RNR3, active compounds read low 1.01 | locus YIL073C, strain SPO22, active compounds read low 1.08 | locus YIL125W, strain kgd1, active compounds read low 1.01 | locus YIR030C, strain dcg1, active compounds read low 1.03 | locus YJL092W, strain hpr5, active compounds read low 1.03 | locus YJL095W, strain BCK1 (second series), active compounds read low 1.02 | locus YJL095W, strain BCK1, active compounds read low 1.03 and 0.955 | locus YJL115W, strain asf1, active compounds read low 1.02 | locus YJL129C, strain trk1, active compounds read low 0.942 | locus YJL134W, strain LCB3, active compounds read low 1 | locus YJL154C, strain vps35, active compounds read low 1.01 | locus YJL164C, strain tpk1, active compounds read low 1 | locus YJL166W, strain qcr8, active compounds read low 1.02 | locus YJL168C, strain set2, active compounds read low 1.02 | locus YJL187C, strain SWE1 (second series), active compounds read low 1.02 | locus YJR043C, strain POL32, active compounds read low 1.01 | locus YJR066W, strain TOR1, active compounds read low 0.892
